Source: PubChem BioAssay AID2783 (National Center for Advancing Translational Sciences (NCATS), 2010)
Results filed as inconclusive are left out. Active and inactive are the calls of the source. Calls come from the whole dose curve; as a rule, active = well fitted inhibition curve with a large enough effect in the polarisation, with a control signal flat (not every such curve was filed as active); inconclusive = small, poorly fitted or top-dose-only effect, or effect the other way, or a change in a side signal; inactive = no such curve, though single readings can be large or run the other way; the % refers to the polarisation.

Biological target: Menin (Homo sapiens) (UniProt O00255)
Sequence (O00255 whole entry, looked up): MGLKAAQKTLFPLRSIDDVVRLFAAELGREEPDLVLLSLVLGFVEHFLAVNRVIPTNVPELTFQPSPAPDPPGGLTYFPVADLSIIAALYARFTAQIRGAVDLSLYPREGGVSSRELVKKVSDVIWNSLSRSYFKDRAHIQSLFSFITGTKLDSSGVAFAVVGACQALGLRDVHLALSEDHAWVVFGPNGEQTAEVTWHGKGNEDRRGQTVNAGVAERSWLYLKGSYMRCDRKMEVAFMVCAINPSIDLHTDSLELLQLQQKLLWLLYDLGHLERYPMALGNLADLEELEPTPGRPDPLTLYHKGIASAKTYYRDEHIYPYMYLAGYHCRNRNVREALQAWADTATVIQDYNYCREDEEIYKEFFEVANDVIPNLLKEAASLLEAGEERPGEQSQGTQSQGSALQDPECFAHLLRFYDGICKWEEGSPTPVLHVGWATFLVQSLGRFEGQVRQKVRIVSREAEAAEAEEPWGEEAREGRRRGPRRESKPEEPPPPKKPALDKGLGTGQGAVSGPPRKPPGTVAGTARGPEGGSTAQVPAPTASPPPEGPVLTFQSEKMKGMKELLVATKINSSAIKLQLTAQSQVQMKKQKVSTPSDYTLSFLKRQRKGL
Assay: Confirmation of Inhibitors Targeting the Menin-MLL Interaction in MLL Related Leukemias: Competition With Fluorescein Labeled MLL-derived Peptide

SMILES	outcome
CCCn1c(C2CCCN2c2nc(C)cs2)nc2cc(Cl)c(Cl)cc21 (stereo unspecified)	inactive
CCN(CCn1cccn1)Cc1ccccc1OCC(O)CN1CCc2ccccc2C1 (stereo unspecified)	inactive
O=S(=O)(c1ccc(-c2csc(Nc3ccc(Br)cc3)n2)cc1)N1CCCC1	inactive
CCCc1nc2c(=O)[nH]c3ccccc3c2o1	inactive
COc1ccc(-c2csc(NC(=S)NC(=O)/C=C/c3ccc(C(C)C)cc3)n2)cc1OC	inactive
C[N+]1(CCNC(=O)/C=N/O)CCCCC1	inactive
OC(c1ccccn1)(c1ccccn1)c1ccccn1	inactive
O=C(NC(=S)Nc1ccccc1)c1cc(-c2ccccc2)nc2ccccc12	inactive
Cc1ccc(C(C[N+](=O)[O-])c2c(C)[nH]n(-c3ccccc3)c2=O)cc1 (stereo unspecified)	inactive
O=C(Nc1ccc(F)c(Cl)c1)c1cc(-c2ccco2)on1	inactive
CC(C)Cc1cc(C(=O)NCCCN2CCOCC2)no1	inactive
Clc1ccc(-c2nnc(-c3ccccc3)nc2-c2c[nH]c3ccccc23)cc1	inactive
C[C@@H]1CN(C(=O)c2nc3ccc(Cl)cn3c2CNCC[C@@H]2C[C@@H]3C=C[C@H]2C3)C[C@H](C)O1	inactive
O=C(N1CCOCC1)N1CCN(S(=O)(=O)c2ccc(Cl)cc2)CC1	inactive
O=C(/C=C/c1ccccc1)Nc1nnc(SCC(=O)c2ccc3ccccc3c2)s1	inactive
CC(=O)c1cccc(NS(=O)(=O)c2ccc(N/C=C\C(=O)c3ccc(F)cc3)cc2)c1	inactive
